Screening results as filed in PubChem.
TrxR1 substrate: qHTS Assay for Substrates of Mammalian Selenoprotein Thioredoxin Reductase 1 (TrxR1): qHTS. Potency, µM (doses to about 114 µM). 390,000 compounds, 0.01% hits. purified TrxR1 substrate turnover, NADPH consumption readout. Thioredoxin reductase 1, cytoplasmic (Rattus norvegicus), O89049; also: nearly all actives have a fitted effect of over 50% in size
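Rat TrxR1, dispensed at 90 nM, was prereduced with 400 uM NADPH (final) for 5 min at ~22 deg C, then incubated with compound 15 min before 400 uM selenite. A first-read NADPH fluorescence drop versus no-compound background flagged substrates.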
RORg inh: qHTS for inhibitors of ROR gamma transcriptional activity | Nuclear receptor ROR-gamma (Mus musculus), P51450 | 310,000 compounds, 5.4% hits | Drosophila S2 Gal4-RORgamma UAS-luciferase reporter, 20 h | Potency, µM (titrated, usually from 53.6 µM), actives largely listed as inhibitors; also: nearly all actives have a fitted effect of over 60% in size
Target sequence (P51450 whole entry, looked up, the tested form may be a part): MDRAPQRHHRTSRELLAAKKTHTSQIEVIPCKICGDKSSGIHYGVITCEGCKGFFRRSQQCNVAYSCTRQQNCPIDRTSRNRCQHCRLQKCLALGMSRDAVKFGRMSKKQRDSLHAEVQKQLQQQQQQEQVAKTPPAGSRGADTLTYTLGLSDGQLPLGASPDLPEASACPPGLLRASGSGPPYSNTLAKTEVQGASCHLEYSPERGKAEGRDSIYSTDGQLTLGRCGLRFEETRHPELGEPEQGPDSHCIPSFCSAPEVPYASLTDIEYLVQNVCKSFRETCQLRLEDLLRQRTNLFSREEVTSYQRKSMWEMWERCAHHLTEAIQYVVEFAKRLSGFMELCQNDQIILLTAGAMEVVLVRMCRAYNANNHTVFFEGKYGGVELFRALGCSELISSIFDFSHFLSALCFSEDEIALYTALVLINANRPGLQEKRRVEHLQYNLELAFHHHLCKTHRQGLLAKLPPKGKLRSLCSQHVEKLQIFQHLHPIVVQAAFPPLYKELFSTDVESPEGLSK
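ROR gamma transcriptional activity was tracked as Gal4-UAS luciferase output in stably transfected Drosophila Schneider cells, with compound added 1 hr before 700 uM copper sulfate induction and a 20 hr ambient-temperature incubation.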
FBPA coupling cs: qHTS Assay for Inhibitors of Fructose-1,6-bisphosphate Aldolase from Giardia Lamblia: Coupling assay counterscreen | coupling enzyme system counterscreen, AmpLite Red fluorescence | activity change, negative = inhibition, % at 58.2 µM, hits read low | 290,000 compounds, 0.67% hits; in the data active = activity change below about -30%
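Fluorescence at 525 nm excitation and 598 nm emission measured inhibition of the coupled detection system without aldolase. Compounds (at 57.5 uM final) were preincubated 10 min at room temperature with coupling enzyme reagent before a 20 min substrate/AmpLite Red step.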
GALK inhibitor: qHTS Assay for Inhibitors of Human Galactokinase (GALK); P51570; Purified GALK, Kinase-Glo residual ATP luminescence; Potency, µM (series often up to 57.5 µM), hits mostly inhibitors; 270,000 compounds, 0.007% hits
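ATP-depletion format; final 35 uM ATP, 100 uM D-galactose, 5 nM enzyme; pH 8.0 HEPES/Mg2+ buffer; 60 min RT; luminescence read 10 min after detection reagent.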
Gal4-VP16 FLuc: VP16 counterscreen qHTS for inhibitors of ROR gamma transcriptional activity. AID 2546, 2010. Drosophila S2 Gal4-VP16 UAS-luciferase, luminescence, 20 h. Potency, µM (top dose mostly 53.6 µM), most hits filed as inhibitors. 310,000 compounds, 3.5% hits;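 also: Gal4-VP16 expression switched on by copper sulfate through the metallothionein promoter; nearly all actives have a fitted effect of over 50% in size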
TrxR1 inh: qHTS Assay for Inhibitors of Mammalian Selenoprotein Thioredoxin Reductase 1 (TrxR1): qHTS; Potency, µM (series often up to 114 µM), most hits filed as inhibitors; 390,000 compounds, 1% hits; recombinant rTrxR1, NADPH fluorescence consumption, selenite substrate; AID 588453, 2011; also: nearly all actives have a fitted effect of over 65% in size
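Rat TrxR1 (90 nM in the dispensed reagent) was pre-reduced with 400 uM NADPH for 5 min at room temperature, then incubated with compound for 15 min. After 400 uM selenite was added, NADPH fluorescence (Ex 340/Em 450 nm) was followed for 8 min.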
Hits are given with their value; [ ] = remark or other dose. The list is not random: actives were taken first. Their share in the collection is about 5.9%. Unless noted, calls follow the shape of the dose curve; as a rule, active = well fitted curve in the direction sought with a large enough effect; inconclusive = small, poorly fitted or top-dose-only effect, or another doubt; inactive = no such curve, though single readings can be large; an effect the other way counts as inactive or inconclusive.

How did C=CCNC1=C2C[C@@H](C)C[C@H](OC)[C@H](O)[C@@H](C)/C=C(\C)[C@H](OC(N)=O)[C@@H](OC)/C=C/C=C(\C)C(=O)NC(=CC1=O)C2=O do in these assays?
RORg inh: inconclusive; FBPA coupling cs: inactive; Gal4-VP16 FLuc: inactive[10 µM]

Results for COC(=O)N1[C@H]2CC[C@@]3(C)C=C(C)O[C@]1(C)C3c1ccccc12 ?
RORg inh: inactive; FBPA coupling cs: inactive; Gal4-VP16 FLuc: inactive

Results for CC(/C=N\NC(=O)Cn1c(C)nc2ccccc21)=C\c1ccccc1 ?
TrxR1 substrate: inactive; RORg inh: inactive; FBPA coupling cs: inactive; GALK inhibitor: inactive; Gal4-VP16 FLuc: 13µM; TrxR1 inh: inactive

What do the screens show for `CCOC(=O)c1c(C)[nH]c(CCC(=O)NCCCN2CCN(c3cc(Cl)ccc3C)CC2)c1C`?
TrxR1 substrate: inactive; TrxR1 inh: inactive

Results for Cc1ccc(CNS(=O)(=O)c2cc3c(cc2C)N(C)CCO3)cc1 ?
TrxR1 substrate: inactive; RORg inh: inactive; FBPA coupling cs: inactive; Gal4-VP16 FLuc: inactive; TrxR1 inh: inactive

Results for CCC(C)(C)c1ccc(Oc2cccc(C(=O)O)c2)cc1 ?
TrxR1 substrate: inactive; RORg inh: inactive; FBPA coupling cs: inactive; GALK inhibitor: inactive; Gal4-VP16 FLuc: inconclusive; TrxR1 inh: inactive

How did COCCNC(=S)N=Nc1c(O)[nH]c2ccc([N+](=O)[O-])cc12 do in these assays?
TrxR1 substrate: inactive; RORg inh: 0.56µM; FBPA coupling cs: inactive; Gal4-VP16 FLuc: inactive; TrxR1 inh: inactive

What do the screens show for `CCCCCS(=O)(=O)CCCCCCCCCCn1c(-c2ccc(O)cc2)c(C)c2cc(O)ccc21`?
RORg inh: inconclusive; FBPA coupling cs: inactive; Gal4-VP16 FLuc: 20µM

What do the screens show for `Cc1nc(Nc2ccccc2)sc1C`?
TrxR1 substrate: inactive; RORg inh: 3.5µM; FBPA coupling cs: inactive; GALK inhibitor: inactive; Gal4-VP16 FLuc: 13µM; TrxR1 inh: inactive

What do the screens show for `CC(C)=C1C2CCC1C1C(=O)N(c3nc(-c4ccc(C(C)C)cc4)c(C)s3)C(=O)C21` (stereo not drawn)?
TrxR1 substrate: inactive; RORg inh: inactive; FBPA coupling cs: inactive; GALK inhibitor: inactive; Gal4-VP16 FLuc: inconclusive; TrxR1 inh: inactive

How did CCOc1ccc(N(C(=O)c2ccc(C)cc2)S(=O)(=O)c2ccc3c(c2)n(C)c(=O)n3C)cc1 do in these assays?
TrxR1 substrate: inactive; TrxR1 inh: inactive

What do the screens show for `CCOc1ccccc1N(CC(=O)N1CCC(C(N)=O)CC1)S(=O)(=O)c1ccc(SC)cc1`?
TrxR1 substrate: inactive; RORg inh: inactive; GALK inhibitor: inactive; Gal4-VP16 FLuc: inactive; TrxR1 inh: inactive

How did Clc1ccc(SCc2cn3ccccc3n2)cc1 do in these assays?
TrxR1 substrate: inactive; RORg inh: 8.9µM; FBPA coupling cs: inactive; GALK inhibitor: inactive; Gal4-VP16 FLuc: inactive; TrxR1 inh: inactive

What do the screens show for `Cc1cc(NC(=O)c2cc3cccc([N+](=O)[O-])c3[nH]2)ccc1F`?
TrxR1 substrate: inactive; RORg inh: inactive; FBPA coupling cs: inactive; GALK inhibitor: inactive; Gal4-VP16 FLuc: inactive; TrxR1 inh: inactive

What do the screens show for `CC(=O)O[C@@H]1[C@@]2(C)O[C@H]2CC[C@]23O[C@H]2[C@H](OC3=O)C2=C(C)C(=O)O[C@@]21O`?
TrxR1 substrate: inactive; RORg inh: inconclusive; FBPA coupling cs: inactive; Gal4-VP16 FLuc: inconclusive; TrxR1 inh: 50µM

How did C=CCc1c(C)[nH]c2c(OC)cccc2c1=S do in these assays?
TrxR1 substrate: inactive; RORg inh: 11µM; FBPA coupling cs: inactive; GALK inhibitor: inactive; Gal4-VP16 FLuc: inconclusive; TrxR1 inh: inactive

Results for CCN1CCN(C(c2ccc(OC)cc2)c2c(O)cc(C)n(CCOC)c2=O)CC1 (stereo not drawn) ?
TrxR1 substrate: inactive; TrxR1 inh: 14µM

What do the screens show for `CCSc1nnc(NC(=O)CSc2nnc(CNC(=O)c3ccc(OC)c(OC)c3)o2)s1`?
TrxR1 substrate: inactive; RORg inh: 17.8µM; FBPA coupling cs: inactive; GALK inhibitor: inactive; Gal4-VP16 FLuc: inconclusive; TrxR1 inh: inactive

Results for COc1ccccc1NC(=S)NNC(=O)c1ccc(Cl)cc1Cl ?
TrxR1 substrate: inactive; RORg inh: 13µM; FBPA coupling cs: inactive; GALK inhibitor: inactive; Gal4-VP16 FLuc: inconclusive; TrxR1 inh: inactive

What do the screens show for `CC(C)C1S/C(=N/N=C/c2cccs2)NC1=O` (stereo not drawn)?
TrxR1 substrate: inactive; RORg inh: 0.32µM; FBPA coupling cs: inactive; Gal4-VP16 FLuc: 0.89µM; TrxR1 inh: inactive

Results for Cc1ccc(NC(=O)CN2C(=O)c3cccnc3Sc3ccccc32)c(Br)c1 ?
TrxR1 substrate: inactive; TrxR1 inh: inactive

How did CC1=C(C(=O)Nc2cc(C(=O)N3CCC(C)CC3)ccc2C)SCCO1 do in these assays?
TrxR1 substrate: inactive; RORg inh: inactive; GALK inhibitor: inactive; Gal4-VP16 FLuc: inactive; TrxR1 inh: inactive

What do the screens show for `CC1CCCCN1CCn1c(=S)[nH]c2ncccc2c1=O` (stereo not drawn)?
TrxR1 substrate: inactive; RORg inh: inactive; FBPA coupling cs: inactive; GALK inhibitor: inactive; Gal4-VP16 FLuc: inactive; TrxR1 inh: inactive

Results for CN(C)C(=O)c1ccc(OCC(F)(F)F)nc1 ?
TrxR1 substrate: inactive; RORg inh: inactive; FBPA coupling cs: inactive; GALK inhibitor: inactive; Gal4-VP16 FLuc: inactive; TrxR1 inh: inactive

How did O=C1C(N2CCOCC2)=C(n2nnc3ccccc32)C(=O)c2ccccc21 do in these assays?
TrxR1 substrate: inactive; RORg inh: 5µM; FBPA coupling cs: -41; GALK inhibitor: inactive; Gal4-VP16 FLuc: 5.6µM; TrxR1 inh: inactive

How did O=C(NC(Nc1nc2ccc([N+](=O)[O-])cc2s1)(C(F)(F)F)C(F)(F)F)c1cccnc1 do in these assays?
TrxR1 substrate: inactive; RORg inh: inconclusive; FBPA coupling cs: inactive; GALK inhibitor: inactive; Gal4-VP16 FLuc: 6.3µM; TrxR1 inh: inactive

How did Cc1ccc(-c2cc(N)n(-c3ccc(F)cc3)n2)cc1 do in these assays?
TrxR1 substrate: inactive; RORg inh: inactive; FBPA coupling cs: inactive; GALK inhibitor: inactive; Gal4-VP16 FLuc: inactive; TrxR1 inh: inactive
